Screen size: about 52,000 compounds; about 4,300 (8.3%) were called active. Rule as the data show it: active = survival mostly below about 52% (no sharp cut-off); inactive = mostly above about 56%. The full list was thinned out, with actives kept by preference.
Each compound was assayed on DeltatarO mutant (assay: S. aureus survival, RN4220 and DeltatarO strains – OD600, teichoic acid synthesis inhibitors, primary screen (AID 463173)). Settings: S. aureus RN4220 wild type/DeltatarO growth, OD600, 18 h, active compounds read low, screened at 18.75 µg/mL (by protocol).

| Compound | survival |
| --- | --- |
| NC(CSC1CCCCO1)C(=O)O (centres undefined) | 73% (inactive) |
| COc1ccc(C)cc1NC(=O)C(NS(=O)(=O)c1cccs1)c1ccccc1 (centres undefined) | 11% (active) |
| FC(F)(F)c1cccc(C(c2nnnn2Cc2ccccc2)N(Cc2ccco2)CC2CCCO2)c1 (centres undefined) | 105% (inactive) |
| Cc1ccc(C(c2sc3nc(-c4ccco4)nn3c2O)N2CCC3(CC2)OCCO3)cc1 (centres undefined) | 78% (inactive) |
| CCS(=O)(=O)c1nc(S(=O)(=O)c2ccc(C)cc2)c(NCC(C)C)s1 | 95% (inactive) |
| Cc1cc(C)c2c(CC(=O)Nc3cc(C(F)(F)F)ccc3Cl)coc2c1 | 66% (inactive) |
| COC(=O)C(Cc1c[nH]c2ccccc12)NC(=O)COc1ccc(Cl)cc1Cl (centres undefined) | 46% (inactive) |
| COC(=O)c1nnn(CC(=O)Nc2c(C)cccc2C)c1N | 87% (inactive) |
| Oc1cccc(Nc2nc(-c3ccccc3)nc3ccccc23)c1 | 10% (active) |
| Cc1ccccc1Nc1c(-c2cccnc2)nc2ccc(Cl)cn12 | 92% (inactive) |
| Clc1cccc(CNNc2nc(N3CCCCC3)nc(N3CCCCC3)n2)c1 | 98% (inactive) |
| Cn1nc(-c2ccc(OCC(=O)Nc3cccc(C(F)(F)F)c3)cc2)c2ccccc2c1=O | 78% (inactive) |
| COc1ccc(CCNC(=O)CCSCc2ccccc2Cl)cc1OC | 76% (inactive) |
| COc1ccccc1CN(Cc1ccco1)c1cnc(S(C)(=O)=O)nc1C(=O)Nc1ccccc1Cl | 46% (active) |
| CCC(=O)N1CCc2cc(S(=O)(=O)NC(CC(C)C)C(=O)NCc3ccc(C)cc3)ccc21 (centres undefined) | 97% (inactive) |
| NC(=O)c1ccccc1NC(=O)CN1c2ccccc2S(=O)(=O)c2ccccc21 | 92% (inactive) |
| CCn1c(=O)c2cc(C(=O)NCCc3ccc(OC)c(OC)c3)sc2c2ccccc21 | 42% (active) |
| COCCN1C(=O)c2[nH]nc(-c3cc(C)ccc3O)c2C1c1ccc(C(C)C)cc1 (centres undefined) | 1% (active) |
| COc1ccc(Cl)cc1NC(=O)c1nc(S(C)(=O)=O)ncc1N(Cc1ccc(C)cc1)Cc1ccco1 | 103% (inactive) |
| CCN(CC)C(=O)Cn1c(=O)n(-c2ccc(Cl)c(Cl)c2)c(=O)c2c(C)c(C(=O)N(CC)CC)sc21 | 83% (inactive) |

| Compound | survival |
| --- | --- |
| COc1ccc(-n2nc(C(=O)N3CCCC(C)C3)c3c4ccccc4n(C)c3c2=O)cc1 (centres undefined) | 74% (inactive) |
| Cc1ccc(NC(=O)Cn2c(=O)n(Cc3ccc(C(=O)NCc4ccc5c(c4)OCO5)cc3)c(=O)c3ccccc32)cc1 | 102% (inactive) |
| CCOC(=O)C1CCCN(C(=O)Cn2ncc3c([nH]c4ccc(C)cc43)c2=O)C1 (centres undefined) | 81% (inactive) |
| Cc1ccc(-c2nc3ncccc3o2)cc1NC(=O)c1ccc(-c2cccc(Cl)c2C)o1 | 56% (inactive) |
| CCOC(=O)c1ccc(Nc2nc(C)cc(C)n2)cc1 | 85% (inactive) |
| O=C(Nc1cc(-c2nc3cc(Cl)ccc3o2)ccc1Cl)c1cc([N+](=O)[O-])ccc1N1CCOCC1 | 50% (inactive) |
| COc1ccc(-c2cc(C(=O)Oc3cccc(C)c3)c3cc(C)ccc3n2)cc1 | 13% (active) |
| Cc1cc(C)cc(OCCn2c(C3CC(=O)N(c4ccccc4Cl)C3)nc3ccccc32)c1 (centres undefined) | 85% (inactive) |
| CC(=O)c1cc2c(cc1N/C(=N/S(=O)(=O)c1ccc(Br)cc1)c1ccccc1)OCO2 | 69% (inactive) |
| CCOc1ccccc1NC(=O)CN1C(=O)C(=O)c2ccccc21 | 94% (inactive) |
| Cc1ccc(Nc2c(-c3ccc(C)cc3)nc3cnccn23)cc1 | 35% (active) |
| CC(=O)c1cccc(NC(=O)CCCSc2nc(-c3ccco3)cc(C(F)(F)F)n2)c1 | 31% (active) |
| COc1cccc(-c2nc(SCC(=O)Nc3ccc4c(c3)OCO4)c(-c3ccccc3)[nH]2)c1 | 31% (active) |
| CC(=O)N1CCC(N(Cc2ccco2)C(=O)Nc2ccc(C)c(Cl)c2)CC1 | 128% (inactive) |
| Cc1ccc(CCNC(=O)c2ccc(CS(=O)(=O)Cc3ccc(Cl)cc3)o2)cc1 | 84% (inactive) |
| Cc1ccccc1NS(=O)(=O)c1ccc2c(c1)NC(=O)CCS2 | 64% (inactive) |
| COc1ccccc1NC(=O)C1=C(C)Nc2c(C(=O)Nc3cccc(C)c3)cnn2C1c1ccccc1C (centres undefined) | 89% (inactive) |
| CCSc1nc2c([nH]c3ccccc32)c(=O)n1CC | 68% (inactive) |
| COc1ccc(-c2cc(C(=O)NCc3ccc(F)cc3)c3c(-c4ccc(F)cc4)[nH]nc3n2)cc1OC | 72% (inactive) |
| Cc1ccc2c(c1)-c1c(cnn1CC(=O)N1CCN(c3cc(Cl)ccc3C)CC1)CO2 | 49% (inactive) |

| Compound | survival |
| --- | --- |
| COc1ccc(OC)c(NC(=O)C2CCN(S(=O)(=O)c3ccc(C)cc3)CC2)c1 | 50% (inactive) |
| CCOc1ccc(CNC(=O)c2cccc(NC(=O)N3CCSc4ncccc43)c2)cc1OC | 92% (inactive) |
| CCc1ccc2nc(N3CCCCC3)c(C#N)cc2c1 | 88% (inactive) |
| CC(=O)Nc1ccc(I)cc1C(=O)O | 95% (inactive) |
| O=C(Cc1ccc(Cl)cc1)NCCN1CCOCC1 | 91% (inactive) |
| O=C(C1CC1)N1CCc2cc(Br)cc(S(=O)(=O)Nc3ccc(C(F)(F)F)cc3)c21 | 41% (active) |
| CCOc1ccc(C(=O)N2CC(=O)Nc3ccc(F)cc3C2c2ccc(F)cc2)cc1 (centres undefined) | 148% (inactive) |
| Cc1ccccc1C(=O)Nc1nnc(S(=O)(=O)N2CCCc3ccccc32)s1 | 96% (inactive) |
| Cn1c(=O)c2c(nc(SCC(=O)Nc3ccc(F)cc3)n2Cc2ccccc2F)n(C)c1=O | 140% (inactive) |
| Cc1ccc(CN(Cc2cccn2-c2nnc(N3CCCC3=O)s2)C(=O)Nc2ccccc2Cl)cc1 | 104% (inactive) |
| CCOc1cc(C#N)c(NC(=O)Cn2nnc(-c3ccc(C)cc3)n2)cc1OCC | 42% (active) |
| Cc1ccccc1CSc1nc2cccnc2n1Cc1ccc(C(=O)NCCc2cccs2)cc1 | 47% (active) |
| Cc1cccc(-c2nc(S(=O)(=O)c3ccc(F)cc3)c(N3CCN(c4ccccc4)CC3)o2)c1 | 110% (inactive) |
| COc1ccc(-c2c3c(=O)n(C)c(=O)n(C)c3c3n2-c2ccccc2NC3c2ccco2)cc1 (centres undefined) | 50% (inactive) |
| O=C(C1CCN(c2nc3ccccc3[nH]2)CC1)N1CCN(c2ccccc2)CC1 | 89% (inactive) |
| O=C(NC1CCCC1)c1ccc2c(c1)N(Cc1ccccc1F)C(=O)c1ccccc1S2 | 81% (inactive) |
| Cc1ccc2c(c1)-c1onc(C(=O)N(C)c3ccc(F)cc3)c1CO2 | 65% (inactive) |
| Cc1ccc2c(CN3CCN(Cc4ccccc4Cl)CC3)cc(=O)oc2c1 | 43% (inactive) |
| Cc1cc(C)c(NC(=O)C(C)n2c(=O)cc(C)c3c(C)nn(-c4ccccc4)c32)c(C)c1 (centres undefined) | 81% (inactive) |

From PubChem BioAssay AID463173 (ICCB-Longwood Screening Facility, Harvard Medical School, 2010)
